A short description of this assay: NFkB reporter suppression in cystic fibrosis bronchial cells – cell-based, uHTS hits, panel, cytotoxicity readout, dose response (AID 624344). To be noted: CF bronchial epithelial cells, PAF-induced NFkB reporter inhibition, with PAF, run 2; at 79 µM (top of the series) unless noted.
For orientation: inhibition means the drop in the measured response relative to a control, in per cent. Turning to `CN(C)c1ccc(Nc2ncnc3ccc(Br)cc23)cc1`, the inhibition was found to be 118%. With `O=C(Nc1ccncc1)c1c(Cl)cccc1Cl`, the inhibition was found to be 101%.

With `O=C1CC(=O)OC(c2ccc([N+](=O)[O-])cc2)O1`, the inhibition came out at 94.3%. With `O=C(Oc1cc2oc(=O)cc(-c3ccccc3)c2cc1Cl)C1CCCCC1` the figure was 105%; with `C=CCN1c2ccccc2[C@]23C[C@@H](C(=O)OC)N(C(=O)c4ccc(Br)cc4)C2=NC(C(=O)OC)=C(C(=O)OC)[C@H]13`, 101%. `COc1cc(-c2cnc3c(NC=O)cc(-c4ccc(C)cc4)cn23)cc(OC)c1OC`: the inhibition worked out at 70.5%. For the compound `CCCCN(CCCC)c1ncnc2nc[nH]c12`, the inhibition was determined as 118%. With `COc1ccc2c(c1OC)C(=O)N1c3ccccc3C(=O)N(c3ccccc3)C21` (centres undefined), the inhibition was 102%. For `OCCN1CCN(c2ncnc3ccc(Br)cc23)CC1`, the inhibition is 107%. For `CC[C@@H](C(=O)[C@@H](C)[C@@H](O)[C@H](C)[C@@H]1O[C@@H]([C@@H](CC)C(=O)O)CC[C@@H]1C)[C@H]1O[C@]2(C=C[C@@H](O)[C@]3(CC[C@@](C)([C@H]4CC[C@](O)(CC)[C@H](C)O4)O3)O2)[C@H](C)C[C@@H]1C`, the inhibition was found to be 107%.

With `COc1cc(O)c(CC=C(C)C)c(O)c1C(=O)CCc1ccc(O)cc1`, the inhibition came to 104%. On to `CC(C)(C)S(=O)N1Cc2cc(C(=O)NCC(F)(F)F)nc(-c3cccc(-c4cccc(F)c4)c3)c2[C@@H]1CCO` (some centres undefined), for which the inhibition amounted to 103%.

On to `COc1ccc(-c2cnc3c(NC=O)cc(-c4ccccc4OC)cn23)cc1OC`, for which the inhibition was 102%.

With `C/C(=N/NC(=O)c1cccs1)c1ccc(NC(=O)COc2ccc(Cl)cc2)cc1`, the inhibition amounted to 72.9%.

The values are drawn from PubChem BioAssay.
